Assay results published in PubChem BioAssay (NCATS).
Records with an inconclusive call do not appear. The source made the active and inactive calls. Unless noted, calls follow the shape of the dose curve; as a rule, active = well fitted curve in the direction sought with a large enough effect; inconclusive = small, poorly fitted or top-dose-only effect, or another doubt; inactive = no such curve, though single readings can be large; an effect the other way counts as inactive or inconclusive.

Assays:
[1] = biological target: Estrogen receptor (Homo sapiens) (UniProt P03372); assay: qHTS assay for small molecule antagonists of estrogen receptor alpha signaling (AID 588513; active = well fitted curve in the direction sought with a large enough effect in the signal ratio, with a control signal flat, not every such curve was filed as active; the % refers to the signal ratio; also: % is scaled to controls: 0 for no effect and ±100 for the full control effect)
Summary of the method: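 Beta-lactamase reporter, antagonist mode, HEK 293 GripTite cells; 0.5nM E2 stimulus, 18 h, 37 C; CCF4 dye 2 h RT; fluorescence. IC50 and efficacy from Hill fits, normalized to E2 and DMSO.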

[2] = biological target: Estrogen receptor (Homo sapiens) (UniProt P03372); assay: qHTS assay for small molecule agonists of estrogen receptor alpha signaling (AID 588514; calls by dose curve;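 also: 0% = vehicle only and 100% = reference agonist; nearly all actives have a fitted effect of over 70% in size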)
Summary of the method: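 ER-alpha-UAS-bla GripTite HEK 293 cells in medium with 2% charcoal/dextran-treated FBS were treated with compound titrations at 37 C for 18 hrs; beta-lactamase reporter read by CCF4 fluorescence after 2 hrs at RT.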

[3] = qHTS assay for small molecule antagonists of peroxisome proliferator-activated receptor delta signaling (AID 588535); conditions: HEK293T PPARd-UAS-bla, beta-lactamase FRET ratio, 18 h; 460 nm channel;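 also: cells co-treated with a PPAR-delta agonist as stimulator during compound exposure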
Summary of the method: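 Cells were seeded at 4000 per well in assay medium containing 2% charcoal/dextran FBS and held 5 hrs at 37 C. Compounds were then added for 18 hrs. CCF4 substrate was applied for 2 hrs at room temperature before fluorescence reading.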

[4] = biological target: Peroxisome proliferator-activated receptor gamma (Homo sapiens) (UniProt P37231); assay: qHTS assay for small molecule agonists of peroxisome proliferator-activated receptor gamma signaling (AID 588536; active = well fitted curve in the direction sought with a large enough effect in the signal ratio, with a control signal flat, not every such curve was filed as active; the % refers to the signal ratio;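 also: 0% = DMSO basal wells and 100% = rosiglitazone at 2 µM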)
Summary of the method: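 PPAR-gamma-UAS-bla HEK293 cells in medium with 1% charcoal/dextran-treated FBS were exposed to compounds for 16 h at 37 C. Beta-lactamase activity was read with CCF4 substrate (405 nm excitation, 460/530 nm emission).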

[5] = qHTS assay for small molecule agonists of retinoid X receptor alpha signaling (AID 588544; calls by dose curve;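 as to activation: 0% = DMSO basal wells and 100% = reference agonist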); conditions: HEK293T RXRa-UAS-bla, beta-lactamase reporter, 18 h; 530 nm emission
[6] = biological target: Retinoic acid receptor RXR-alpha (Homo sapiens) (UniProt P19793); assay: as above
[7] = biological target: Thyroid hormone receptor beta (Homo sapiens) (UniProt P10828); assay: qHTS assay for small molecule agonists of thyroid hormone receptor beta signaling (AID 588545; calls by dose curve)
Summary of the method: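 In this cell-based screen, titrated compounds act on HEK 293 cells held in medium with 2% charcoal/dextran FBS, NEAA and pyruvate for 18 hrs at 37 C. Responses are expressed relative to T3 (10 nM) as 100% and basal DMSO as 0%.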

[8] = qHTS assay for small molecule antagonists of retinoid X receptor alpha signaling (AID 588546; active = well fitted inhibition curve with a large enough effect in the signal ratio, with a control signal flat, not every such curve was filed as active; the % refers to the signal ratio;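 also: cells stimulated with 9-cis-retinoic acid as agonist; % is scaled to controls: 0 for no effect and ±100 for the full control effect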); conditions: HEK293T RXRa-UAS-bla, beta-lactamase ratio, antagonist mode; measured here: W530 green channel, cytotoxicity proxy
Summary of the method: (§1)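 Beta-lactamase reporter inhibition, read as CCF4 fluorescence ratio (ex 405, em 460/530 nm) after 2 h at RT. HEK293T UAS-bla cells, 2500/well, were stimulated with 9-cis-RA at 500 or 100 nM final alongside test compound for 18 h at 37 C.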

[9] = biological target: Thyroid hormone receptor beta (Homo sapiens) (UniProt P10828); assay: qHTS assay for small molecule antagonists of thyroid hormone receptor beta signaling (AID 588547; active = well fitted inhibition curve with a large enough effect in the signal ratio, with a control signal flat, not every such curve was filed as active; the % refers to the signal ratio;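 also: cells stimulated with 0.4 nM T3 agonist during compound exposure; series mostly up to about 77 µM; % is scaled to controls: 0 for no effect and ±100 for the full control effect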); conditions: TR-UAS-bla HEK293, beta-lactamase ratio, antagonist mode, 18 h
Summary of the method: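 TR-UAS-bla GripTite HEK293 cells in 2% charcoal/dextran FBS medium; compounds 0.59 nM to 92 uM with T3 at 0.4nM final, 18 h at 37 C. Beta-lactamase read by CCF4 fluorescence (460/530 nm); Hill fits gave IC50 and efficacy.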

[10] = qHTS assay for environmental chemicals that activate the Aryl hydrocarbon Receptor (AhR) signaling pathway (AID 651777); conditions: 1A2-DRE human hepatoma cells, luciferase, 24 h; activation: stronger effect = higher value; also: nearly all actives have a fitted effect of over 15% in size; also: potency is read from the fitted curve at half-maximal effect; as to activation: % of control where 0% means no effect
Summary of the method: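 Human hepatoma 1A2-DRE cells stably carrying a DRE/CYP1A2 promoter–luciferase reporter, 1,200 cells/well, exposed to compound 24 hr at 37 C. Luciferase read by One-Glo luminescence after 30 min at room temperature; increased signal marks AhR activation.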

[11] = biological target: Peroxisome proliferator-activated receptor alpha (Homo sapiens) (UniProt Q07869); assay: qHTS assay for small molecule agonists of the peroxisome proliferator-activated receptor alpha (PPARalpha) signaling pathway (AID 651778); conditions: PathHunter PPARalpha complementation, chemiluminescence, 6 h; max response: stronger effect = higher value; also: % of control where 0% means no effect
Summary of the method: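 Enzyme-fragment complementation assay in which ligand-bound PPARalpha translocates and forms an active enzyme that generates chemiluminescence. Cells were plated overnight, exposed to compound for 6 hr at 37 C, and then given detection reagent for 60 min at room temperature.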

[12] = qHTS assay for small molecule agonists of the antioxidant response element (ARE) signaling pathway measured by Nrf2-dependant transcriptional activity (AID 720636; active = well fitted curve in the direction sought with a large enough effect in the repeat runs; an effect the other way counts as inactive or inconclusive; also: potency is read from the fitted curve at half-maximal effect; as to activation: % of control where 0% means no effect)
Summary of the method: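 ARE-luc HepG2 cells carrying an Nrf2-responsive luciferase reporter, in medium with 1% dialyzed FBS, exposed to compound for 16 hr at 37 C, 5% CO2. Luminescence read 30 min after ONE-Glo addition.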

[13] = qHTS assay for small molecule agonists of the antioxidant response element (ARE) signaling pathway measured by Nrf2-dependant transcriptional activity - cell viability counter screen (AID 720653; active = well fitted curve in the direction sought with a large enough effect in the repeat runs; an effect the other way counts as inactive or inconclusive; also: % is scaled to controls: 0 for no effect and ±100 for the full control effect); conditions: ARE-bla HepG2 viability, CellTiter-Glo ATP luminescence, 16 h; max response: stronger effect = lower value
Summary of the method: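 ARE-bla HepG2 cells treated with compounds for 16 h at 37C; this counter screen measures viability as intracellular ATP by CellTiter-Glo luminescence after 30 min at room temperature.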

[14] = qHTS assay for cell viability of HEK293 cells (AID 743288); conditions: ATP luminescence (CellTiter-Glo), 18 h; max response: stronger effect = lower value; also: % is scaled to controls: 0 for no effect and ±100 for the full control effect; nearly all actives have a fitted effect of over 50% in size
Summary of the method: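 Environmental chemicals tested in qHTS format against parental HEK293 cells; 18 h treatment, 37 C; read-out ATP luminescence (CellTiter-Glo), 30 min RT development.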

[15] = qHTS assay for cell viability of the p53RE-bla HCT-116 cell line (AID 743292); also: % is scaled to controls: 0 for no effect and ±100 for the full control effect; nearly all actives have a fitted effect of over 55% in size
Summary of the method: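 CellSensor p53RE-bla HCT-116 cells (4,000/well) pre-incubated 5 h at 37 C, then exposed to compounds in DMSO for 16 h at 37 C. Viability read as ATP content by CellTiter-Glo luminescence after 30 min at room temperature.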

[16] = biological target: Nuclear receptor subfamily 1 group I member 2 (Rattus norvegicus) (UniProt Q9R1A7); assay: qHTS assay for small molecule activators of the rat pregnane X receptor (rPXR) signaling pathway (AID 651751; call rule not given here; also: 0% is about no effect); conditions: rPXR reporter cells, luciferase (One-Glo), 24 h
[17] = qHTS assay for small molecule activators of the human pregnane X receptor (PXR) signaling pathway (AID 720659; call rule not given here; also: 0% is about no effect)
[18] = biological target: Vitamin D3 receptor (Homo sapiens) (UniProt P11473); assay: qHTS assay for small molecule agonists of vitamin D receptor signaling (AID 588543; calls by dose curve;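 also: 0% = DMSO basal and 100% = reference agonist control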)
Summary of the method: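 β-lactamase reporter, VDR-UAS-bla HEK293T, agonist mode. Cells plated 5 h at 37 °C, compound titration 16 h at 37 °C, CCF4 dye 2 h RT, ratio 460/530 nm. Hill fit → EC50, efficacy vs 50 nM 1α,25-(OH)2D3.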

[19] = biological target: Retinoic acid receptor RXR-alpha (Homo sapiens) (UniProt P19793); assay: qHTS assay for small molecule antagonists of retinoid X receptor alpha signaling (AID 588546); conditions: HEK293T RXRa-UAS-bla, beta-lactamase ratio, antagonist mode;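 also: cells stimulated with 9-cis-retinoic acid as agonist; % is scaled to controls: 0 for no effect and ±100 for the full control effect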
Summary of the method: as §1

[20] = qHTS assay for small molecule activators of the nuclear factor-kappa B (NF-kB) signaling pathway (AID 651749; active = well fitted activation curve with a large enough effect in the signal ratio; the % refers to the signal ratio; also: series mostly up to about 77 µM; % of control where 0% means no effect); conditions: NF-kB-bla ME-180 cells, beta-lactamase FRET ratio, 16 h; activation: stronger effect = higher value
Summary of the method: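 Incubation lasted 16 hr at 37C in 5% CO2 after 23 nL compound addition to ME-180 NF-kB-bla cells. Activation appears as beta-lactamase-mediated FRET loss.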

Chain of Retinoic acid receptor RXR-alpha (Homo sapiens) (P19793 whole entry, looked up): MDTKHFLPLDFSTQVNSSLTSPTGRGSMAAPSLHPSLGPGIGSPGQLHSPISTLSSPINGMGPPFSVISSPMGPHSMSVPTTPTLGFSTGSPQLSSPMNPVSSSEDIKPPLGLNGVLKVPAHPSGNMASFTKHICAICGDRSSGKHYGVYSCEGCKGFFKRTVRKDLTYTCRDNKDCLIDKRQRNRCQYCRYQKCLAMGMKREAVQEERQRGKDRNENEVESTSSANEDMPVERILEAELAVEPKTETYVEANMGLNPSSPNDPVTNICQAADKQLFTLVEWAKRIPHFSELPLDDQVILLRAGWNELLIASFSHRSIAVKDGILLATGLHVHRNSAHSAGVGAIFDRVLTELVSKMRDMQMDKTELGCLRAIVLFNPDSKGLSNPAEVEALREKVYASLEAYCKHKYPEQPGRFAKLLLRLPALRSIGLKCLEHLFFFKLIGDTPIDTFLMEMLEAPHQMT
Chain of Vitamin D3 receptor (Homo sapiens) (P11473 whole entry, looked up): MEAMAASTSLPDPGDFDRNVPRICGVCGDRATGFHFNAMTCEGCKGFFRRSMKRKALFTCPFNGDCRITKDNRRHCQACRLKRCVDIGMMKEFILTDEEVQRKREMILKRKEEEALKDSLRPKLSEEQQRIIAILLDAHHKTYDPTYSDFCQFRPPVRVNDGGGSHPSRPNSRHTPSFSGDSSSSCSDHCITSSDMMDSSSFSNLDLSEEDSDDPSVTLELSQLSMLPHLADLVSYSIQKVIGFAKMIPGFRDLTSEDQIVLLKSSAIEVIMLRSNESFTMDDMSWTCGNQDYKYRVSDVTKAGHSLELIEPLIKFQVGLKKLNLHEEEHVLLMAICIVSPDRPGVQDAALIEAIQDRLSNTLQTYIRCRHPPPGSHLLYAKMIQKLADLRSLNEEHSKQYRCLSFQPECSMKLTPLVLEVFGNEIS
Chain of Estrogen receptor (Homo sapiens) (P03372 whole entry, looked up): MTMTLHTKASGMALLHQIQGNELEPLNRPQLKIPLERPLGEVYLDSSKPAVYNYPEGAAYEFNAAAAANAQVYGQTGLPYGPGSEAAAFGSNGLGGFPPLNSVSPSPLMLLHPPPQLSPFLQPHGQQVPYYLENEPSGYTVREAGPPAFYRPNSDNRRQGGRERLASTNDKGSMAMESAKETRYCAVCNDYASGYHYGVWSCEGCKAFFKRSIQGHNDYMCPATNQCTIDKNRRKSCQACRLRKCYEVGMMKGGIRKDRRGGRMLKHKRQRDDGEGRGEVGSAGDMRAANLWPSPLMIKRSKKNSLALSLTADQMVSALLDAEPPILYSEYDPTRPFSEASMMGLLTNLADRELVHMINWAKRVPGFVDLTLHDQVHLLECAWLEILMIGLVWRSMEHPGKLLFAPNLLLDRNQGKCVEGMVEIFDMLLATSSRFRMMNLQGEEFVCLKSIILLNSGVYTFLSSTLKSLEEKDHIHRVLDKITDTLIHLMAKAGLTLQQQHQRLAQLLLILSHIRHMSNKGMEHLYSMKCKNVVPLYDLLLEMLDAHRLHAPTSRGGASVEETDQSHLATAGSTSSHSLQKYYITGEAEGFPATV
Chain of Thyroid hormone receptor beta (Homo sapiens) (P10828 whole entry, looked up): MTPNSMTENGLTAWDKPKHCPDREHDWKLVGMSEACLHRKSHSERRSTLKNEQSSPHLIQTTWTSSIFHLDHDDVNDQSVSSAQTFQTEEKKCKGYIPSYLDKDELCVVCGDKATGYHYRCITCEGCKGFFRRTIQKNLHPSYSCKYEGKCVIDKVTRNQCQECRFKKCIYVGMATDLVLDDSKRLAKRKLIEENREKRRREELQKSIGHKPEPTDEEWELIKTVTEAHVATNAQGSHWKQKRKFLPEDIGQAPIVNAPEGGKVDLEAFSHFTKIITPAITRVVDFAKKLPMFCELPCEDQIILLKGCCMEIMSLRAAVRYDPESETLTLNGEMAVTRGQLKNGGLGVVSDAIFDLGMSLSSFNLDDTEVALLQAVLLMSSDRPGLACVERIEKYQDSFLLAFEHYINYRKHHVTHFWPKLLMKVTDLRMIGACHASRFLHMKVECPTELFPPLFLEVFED
Chain of Nuclear receptor subfamily 1 group I member 2 (Rattus norvegicus) (Q9R1A7 whole entry, looked up): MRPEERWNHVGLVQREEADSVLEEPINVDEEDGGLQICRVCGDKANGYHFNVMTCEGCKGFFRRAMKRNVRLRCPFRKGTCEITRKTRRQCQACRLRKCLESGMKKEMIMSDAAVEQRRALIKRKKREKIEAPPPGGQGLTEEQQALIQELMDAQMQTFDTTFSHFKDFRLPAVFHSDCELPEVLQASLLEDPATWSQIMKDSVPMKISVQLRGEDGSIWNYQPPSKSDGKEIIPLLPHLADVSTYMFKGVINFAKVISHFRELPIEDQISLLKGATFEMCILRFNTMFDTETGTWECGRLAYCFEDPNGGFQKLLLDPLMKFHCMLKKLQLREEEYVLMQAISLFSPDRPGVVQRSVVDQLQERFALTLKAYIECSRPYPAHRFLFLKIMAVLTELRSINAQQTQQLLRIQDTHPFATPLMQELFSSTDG
Chain of Peroxisome proliferator-activated receptor alpha (Homo sapiens) (Q07869 whole entry, looked up, the tested form may be a part): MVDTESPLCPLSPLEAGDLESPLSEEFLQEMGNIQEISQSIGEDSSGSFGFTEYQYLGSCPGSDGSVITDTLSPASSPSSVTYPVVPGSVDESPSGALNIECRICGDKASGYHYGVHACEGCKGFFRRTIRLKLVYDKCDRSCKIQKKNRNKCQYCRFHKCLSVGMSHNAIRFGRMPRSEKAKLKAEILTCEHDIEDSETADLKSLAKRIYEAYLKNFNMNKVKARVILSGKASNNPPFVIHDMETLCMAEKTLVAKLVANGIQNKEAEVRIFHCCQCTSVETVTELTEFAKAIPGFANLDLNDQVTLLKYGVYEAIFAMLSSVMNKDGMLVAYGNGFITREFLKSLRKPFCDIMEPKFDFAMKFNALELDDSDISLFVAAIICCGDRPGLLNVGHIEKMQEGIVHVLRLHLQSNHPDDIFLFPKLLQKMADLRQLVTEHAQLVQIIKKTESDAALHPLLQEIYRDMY
Chain of Peroxisome proliferator-activated receptor gamma (Homo sapiens) (P37231 whole entry, looked up): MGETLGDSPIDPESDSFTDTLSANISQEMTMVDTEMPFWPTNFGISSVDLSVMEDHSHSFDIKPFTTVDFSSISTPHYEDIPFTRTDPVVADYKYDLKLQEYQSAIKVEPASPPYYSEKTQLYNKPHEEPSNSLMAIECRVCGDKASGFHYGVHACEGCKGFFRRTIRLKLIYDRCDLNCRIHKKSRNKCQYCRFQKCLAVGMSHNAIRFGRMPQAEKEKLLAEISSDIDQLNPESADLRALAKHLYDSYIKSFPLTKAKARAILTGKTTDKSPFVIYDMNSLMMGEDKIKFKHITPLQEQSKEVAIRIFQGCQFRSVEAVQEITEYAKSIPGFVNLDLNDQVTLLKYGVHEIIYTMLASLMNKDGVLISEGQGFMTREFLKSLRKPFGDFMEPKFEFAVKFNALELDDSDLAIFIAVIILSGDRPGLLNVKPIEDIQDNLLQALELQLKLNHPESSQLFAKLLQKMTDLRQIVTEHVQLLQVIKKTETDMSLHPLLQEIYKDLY

O=C(O)c1ccc(C(=O)O)c(C(=O)O)c1
inactive: Potency [1] | Potency [2] | outcome [4] | Potency [6] | Potency [7] | activity change % (negative = inhibition) [9] 8.09% | activation [10] 0.771% | max response [11] -1.17% | Potency [12] | max response [13] -4.75% | max response [14] -0.128% | Potency [15] | max response [16] 0.399% | outcome [17]
-62.8%: max response [3]
-17.6%: max response [5]
-4.49%: max response [8]

CCCCCCCOC(=O)c1ccccc1C(=O)OCCCCCCC
-2.68%: max response [5]
inactive: Potency [1] | Potency [2] | outcome [4] | outcome [18] | Potency [6] | Potency [7] | max response [19] 5.05% | activation [20] -1.95% | activation [10] -0.336% | max response [11] 0.0123% | Potency [12] | max response [13] 6.19% | max response [14] -8.86% | Potency [15] | max response [16] -1.98% | outcome [17]
-7.26%: max response [3]
-8.81%: max response [8]

Cc1ccc(N=Nc2c(O)ccc3ccccc23)c(C)c1
active: Potency [10] 31.6 µM | Potency [12] 10.9 µM
-15.2%: max response [8]
inactive: Potency [1] | Potency [2] | outcome [4] | outcome [18] | Potency [7] | max response [19] -32% | activity change % (negative = inhibition) [9] 9.11% | activation [20] 6% | max response [11] 0.784% | max response [13] -17.4% | max response [14] -21.3% | Potency [15] | max response [16] 13.1%
9.29%: max response [3]

O=c1[nH]c(=O)c2[nH]cnc2[nH]1
-13.2%: max response [5]
-11.9%: max response [3]
inactive: Potency [1] | Potency [2] | outcome [4] | outcome [18] | Potency [6] | max response [19] -1.52% | activity change % (negative = inhibition) [9] 11.6% | activation [20] -1.45% | activation [10] 0.87% | max response [11] -2.27% | Potency [12] | max response [13] 0.287% | max response [14] -12.8% | Potency [15] | max response [16] 0.842% | outcome [17]
-4.54%: max response [8]

COC(=O)c1cccc(C(=O)OC)c1
-14.8%: max response [8]
inactive: Potency [1] | Potency [2] | outcome [4] | outcome [18] | Potency [6] | Potency [7] | max response [19] -0.335% | activity change % (negative = inhibition) [9] 1.41% | activation [10] 1.87% | max response [11] 0.364% | Potency [12] | max response [13] -6.37% | max response [14] -8.05% | Potency [15] | max response [16] 2.45%
-2.46%: max response [3]
-11.8%: max response [5]

C=C(C)C(=O)OCCOC(=O)C(=C)C
-2.87%: max response [3]
0.328%: max response [5]
-22.3%: max response [8]
inactive: Potency [1] | Potency [2] | outcome [4] | outcome [18] | Potency [6] | Potency [7] | max response [19] -2.81% | activity change % (negative = inhibition) [9] 17.4% | activation [20] -0.69% | activation [10] -1.11% | max response [11] -3.02% | Potency [12] | max response [13] -15.5% | max response [14] -1.71% | Potency [15] | max response [16] -5.37% | outcome [17]

CCSC(=O)N(CC(C)C)CC(C)C
-7.79%: max response [8]
-16.2%: max response [3]
-8.61%: max response [5]
inactive: Potency [1] | Potency [2] | outcome [4] | outcome [18] | Potency [6] | Potency [7] | max response [19] -2.54% | activation [10] 0.255% | max response [11] -0.436% | Potency [12] | max response [13] -3.63% | max response [14] -1.7% | Potency [15] | max response [16] 2.63% | outcome [17]

C=Cc1ccccc1Br
1.9%: max response [8]
-4.64%: max response [5]
-10.1%: max response [3]
inactive: Potency [1] | Potency [2] | outcome [4] | outcome [18] | Potency [6] | Potency [7] | max response [19] -9.99% | activity change % (negative = inhibition) [9] -5.89% | activation [20] -1.27% | activation [10] 1.62% | max response [11] 0.716% | Potency [12] | max response [13] -11.1% | max response [14] -11.7% | Potency [15] | max response [16] -0.877% | outcome [17]

CCCCC(CC)C(=O)OCCOCCOCCOC(=O)C(CC)CCCC (configuration not stated)
37.3%: max response [3]
inactive: Potency [1] | Potency [2] | outcome [4] | outcome [18] | Potency [6] | Potency [7] | max response [19] -7.08% | activity change % (negative = inhibition) [9] 12.7% | activation [20] -6.56% | Potency [12] | max response [13] 1.57% | max response [14] -11.7% | Potency [15] | max response [16] 4.7% | outcome [17]
18.8%: max response [5]
-5.42%: max response [8]

CCC(=O)OCCc1ccccc1
20.5%: max response [3]
-7.14%: max response [5]
-6.4%: max response [8]
inactive: Potency [1] | Potency [2] | outcome [4] | Potency [6] | Potency [7] | max response [19] 3.85% | activity change % (negative = inhibition) [9] -6.7% | activation [20] 1.34% | activation [10] 2.12% | max response [11] -0.0633% | Potency [12] | max response [13] 0.747% | max response [14] -5.25% | Potency [15] | max response [16] -2.51% | outcome [17]

CCCCCCCCCCCCCO
18.2%: max response [3]
-5.73%: max response [8]
-5.38%: max response [5]
inactive: Potency [1] | Potency [2] | outcome [4] | outcome [18] | Potency [6] | Potency [7] | max response [19] 3.57% | activation [10] 0.322% | max response [11] 1.19% | max response [13] -9.94% | max response [14] -5.94% | Potency [15] | max response [16] 1.91% | outcome [17]
